This note sets out measurements from PubChem BioAssay (EPA / NIEHS).

Read-out in test [1]: xenobiotic metabolism (CYP1A2), CYP1A2 (gene 1544)
Briefly: CLD_CYP1A2_6hr: CellzDirect (CLD) Gene Expression Assay for xenobiotic metabolism (CYP1A2) at 6 hours (AID 2283663).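 For AC50: potency is for induction meaning a rise in mRNA above DMSO.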 In outline: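 Primary human hepatocytes from two donor preparations, dosed daily with multiple concentrations in 0.2% DMSO and harvested at 6 h. CYP1A2 mRNA induction measured by chemiluminescent qNPA, gain of signal fitted against DMSO; cytotoxicity flagged morphologically.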

Read-out in test [2]: ABC Transporter (ABCB11), ABCB11 (gene 8647)
Briefly: CLD_ABCB11_24hr: CellzDirect (CLD) Gene Expression Assay for ABC Transporter (ABCB11) at 24 hours (AID 2283674; active = hit-call score of the fitted dose curve at least 0.9, where 1 is the maximum; inactive = score below 0.9). In outline: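 Primary human hepatocytes were dosed daily for two days, with 0.2% DMSO vehicle. ABCB11 mRNA induction was measured at 24 hours by quantitative nuclease protection assay with chemiluminescence. Gain of signal was fitted relative to DMSO.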

Read-out in test [3]: ABC Transporter (ABCB11), ABCB11 (gene 8647)
Kind of test: CLD_ABCB11_6hr: CellzDirect (CLD) Gene Expression Assay for ABC Transporter (ABCB11) at 6 hours (AID 2283675).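 Note: hits raise ABCB11 mRNA level so AC50 marks induction.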 In outline: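 Human primary hepatocytes (two donor preparations) given fresh chemical daily at multiple concentrations, vehicle 0.2% DMSO. ABCB11 mRNA induction measured 6 h after dosing by qNPA chemiluminescence versus DMSO; cytotoxicity annotated from morphology.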

The nature of test [4]: CLD_ACTIN_6hr: CellzDirect (CLD) Gene Expression Assay for Baseline Control (Actin) at 6 hours (AID 2283676).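 Note: active means increased actin mRNA relative to DMSO vehicle.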 In outline: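 Primary human hepatocytes dosed with fresh chemical solutions (vehicle 0.2% DMSO), harvested at 6 h. Actin mRNA quantified by quantitative nuclease protection assay with chemiluminescent read-out, as background control relative to DMSO.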
Read-out in test [5]: Cytochrome P450 2C9 (Homo sapiens) (UniProt P11712)
Kind of test: CLD_CYP2C9_24hr: CellzDirect (CLD) Gene Expression Assay for xenobiotic metabolism (CYP2C9) at 24 hours (AID 2283688). In outline: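 Primary human hepatocytes from two donor preparations, dosed daily for two days at multiple concentrations; vehicle 0.2% DMSO. CYP2C9 mRNA induction at 24 h measured by qNPA chemiluminescence relative to DMSO; cytotoxicity annotated from morphology.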

Read-out in test [6]: organic anion transporter (SLCO1B1), SLCO1B1 (gene 10599)
Kind of test: CLD_SLCO1B1_24hr: CellzDirect (CLD) Gene Expression Assay for organic anion transporter (SLCO1B1) at 24 hours (AID 2283690). In outline: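 Primary human hepatocytes (two donor preparations) dosed daily for two days with chemicals at multiple concentrations, 0.2% DMSO vehicle. SLCO1B1 mRNA at 24 h measured by qNPA chemiluminescence; induction fitted relative to DMSO.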

Read-out in test [7]: glucuronosyltransferase (UGT1A1), UGT1A1 (gene 54658)
Briefly: CLD_UGT1A1_24hr: CellzDirect (CLD) Gene Expression Assay for glucuronosyltransferase (UGT1A1) at 24 hours (AID 2283696). In short, it runs like this: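 Primary human hepatocytes from two donor preparations were dosed (0.2% DMSO vehicle) and harvested at 24 h; UGT1A1 mRNA induction was quantified by chemiluminescent qNPA, fitted as gain relative to DMSO.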

Read-out in test [8]: alkyl and aryl transferase (GSTA2), GSTA2 (gene 2939)
Briefly: CLD_GSTA2_6hr: CellzDirect (CLD) Gene Expression Assay for alkyl and aryl transferase (GSTA2) at 6 hours (AID 2283666). In outline:
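Primary human hepatocytes from two donor preparations were dosed daily with fresh compound at multiple concentrations, 0.2% DMSO vehicle. GSTA2 mRNA was measured at 6 hours by qNPA chemiluminescence; induction fitted relative to DMSO, with cytotoxicity flagged morphologically.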

Test [9] can be described thus: CLD_ACTIN_24hr: CellzDirect (CLD) Gene Expression Assay for Baseline Control (Actin) at 24 hours (AID 2283670). In short, it runs like this:
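Primary human hepatocytes dosed over multiple concentrations with 0.2% DMSO vehicle; actin mRNA measured at 24 h by qNPA chemiluminescence. Background control endpoint, fitted as gain of signal versus DMSO.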

Read-out in test [10]: Cytochrome P450 2C19 (Homo sapiens) (UniProt P33261)
Briefly: CLD_CYP2C19_6hr: CellzDirect (CLD) Gene Expression Assay for xenobiotic metabolism (CYP2C19) at 6 hours (AID 2283678). In outline: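 Primary human hepatocytes from two donor preparations were dosed daily, with 0.2% DMSO as vehicle, and harvested 6 h after dosing. CYP2C19 mRNA induction was measured by qNPA chemiluminescence and fitted as gain of signal against DMSO.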

The nature of test [11]: CCTE_Padilla_ZF_144hpf_TERATOSCORE: (Legacy) CCTE's 144 Hour Post-fertilization zebrafish Assay Teratoscore, Padilla Lab (AID 2283679; active = hit-call score of the fitted dose curve at least 0.9, where 1 is the maximum; inactive = score below 0.9;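 for AC50: zebrafish embryos with chorions exposed by immersion from 6-8 hpf to 5 dpf with daily renewal; teratogenicity score from eye scoring of death hatching and malformations at 144 hpf; higher score means more developmental defects relative to DMSO baseline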). In short, it runs like this: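 Larvae scored by eye at 144 hpf for death, hatching and malformations after a day in clean Hanks'. Before that, daily-renewed exposure at 80 uM (0.4% DMSO, 26C) from roughly 6-8 hpf through 5 dpf, 4 embryos per chemical.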

Read-out in test [12]: ABC Transporter (ABCB1), ABCB1 (gene 5243)
Kind of test: CLD_ABCB1_24hr: CellzDirect (CLD) Gene Expression Assay for ABC Transporter (ABCB1) at 24 hours (AID 2283684).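 Note: potency for increase in ABCB1 mRNA relative to DMSO vehicle.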 In short, it runs like this: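 Primary human hepatocytes, two donor preparations, dosed daily with fresh solutions; vehicle 0.2% DMSO; harvested at 24 h. ABCB1 mRNA measured by quantitative nuclease protection assay (chemiluminescence); morphology-based cytotoxicity annotated.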

Read-out in test [13]: ABC Transporter (ABCB1), ABCB1 (gene 5243)
Briefly: CLD_ABCB1_48hr: CellzDirect (CLD) Gene Expression Assay for ABC Transporter (ABCB1) at 48 hours (AID 2283695).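 For AC50: potency for induction meaning increase of mRNA over DMSO vehicle.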 In short, it runs like this:
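Primary human hepatocytes from two donor preparations dosed daily on two consecutive days with 0.2% DMSO vehicle. Harvest at 48 h. ABCB1 mRNA quantified by qNPA with chemiluminescence and fitted for gain of signal versus DMSO.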

Read-out in test [14]: Cytochrome P450 2C19 (Homo sapiens) (UniProt P33261)
Briefly: CLD_CYP2C19_48hr: CellzDirect (CLD) Gene Expression Assay for xenobiotic metabolism (CYP2C19) at 48 hours (AID 2283700).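 Note: fitted upward so actives raise CYP2C19 mRNA above the 0.2% DMSO vehicle.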 In outline: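 Primary human hepatocytes (two donor preparations) dosed daily for two days, harvested at 48 h; CYP2C19 mRNA induction measured by qNPA chemiluminescence. Gain-of-signal fitted relative to 0.2% DMSO vehicle as baseline.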

Test [15] is described as follows: Tanguay_ZF_120hpf_TR_legacy: (Legacy) Oregon State University Tanguay Lab 120 Hour Post-fertilization zebrafish Assay for Touch Response (AID 2283667). In short, it runs like this: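 5D WT embryos; static exposure to 120 hpf, 28C, sealed/dark; DMSO 0.64% v/v final. TR scored present/absent; dead embryos excluded. Pos ctrl 5uM trimethyltin chloride.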
Read-out in test [16]: Cytochrome P450 3A4 (Homo sapiens) (UniProt P08684)
Briefly: CLD_CYP3A4_24hr: CellzDirect (CLD) Gene Expression Assay for xenobiotic metabolism (CYP3A4) at 24 hours (AID 2283689). In outline: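 Primary human hepatocytes from two donors dosed daily with fresh compound for two days, 0.2% DMSO vehicle. CYP3A4 mRNA at 24 hr by qNPA chemiluminescence; gain-of-signal fit versus DMSO, cytotoxicity flagged by morphology.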

A short description of test [17]: CCTE_Simmons_CellTiterGLO_HEK293T: Viability Assessment in CCTE's Assays for Thyroperoxidase (TPO) Inhibition, Simmons Lab (AID 2283665).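 Note: cells exposed to compound for 24 h before readout; actives reduce ATP signal below DMSO vehicle meaning cytotoxicity.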 In short, it runs like this:
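HEK293T cells in DMEM with 1% FBS were dosed with 8 concentrations (5 nM–87.5 uM final, 0.5% DMSO) for 24 hr at 37C; ATP content was read by CellTiter-Glo luminescence, loss-of-signal versus DMSO, three biological replicates.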
Background: Cellular ATP, detected with luciferase, serves as a proxy for viable cell number.

Read-out in test [18]: Cytochrome P450 (CYP24A1_1), CYP24A1 (gene 1591)
Briefly: LTEA_HepaRG_CYP24A1_1: Life Technologies and Expression Analysis (LTEA) Assay for Cytochrome P450 (CYP24A1_1) using HepaRG (AID 2283671; active = hit-call score of the fitted dose curve at least 0.9, where 1 is the maximum; inactive = score below 0.9). The following applies: mRNA level, 48 h; actives raise or lower the signal. In short, it runs like this:
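In this test, gene induction or suppression of CYP24A1 in human HepaRG liver cells is measured by qRT-PCR after 48 h chemical treatment (eight concentrations, maximum 100 uM). Values are fitted bidirectionally relative to DMSO.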

Molecules are shown by their SMILES. Results filed as inconclusive are left out. Calls of active or inactive are those of the source. Rule for the calls, unless noted: active = hit-call score of the fitted dose curve at least 0.9, where 1 is the maximum; inconclusive = response in the unintended direction; inactive = score below 0.9.

Sequence of Cytochrome P450 3A4 (Homo sapiens) (P08684 whole entry, looked up): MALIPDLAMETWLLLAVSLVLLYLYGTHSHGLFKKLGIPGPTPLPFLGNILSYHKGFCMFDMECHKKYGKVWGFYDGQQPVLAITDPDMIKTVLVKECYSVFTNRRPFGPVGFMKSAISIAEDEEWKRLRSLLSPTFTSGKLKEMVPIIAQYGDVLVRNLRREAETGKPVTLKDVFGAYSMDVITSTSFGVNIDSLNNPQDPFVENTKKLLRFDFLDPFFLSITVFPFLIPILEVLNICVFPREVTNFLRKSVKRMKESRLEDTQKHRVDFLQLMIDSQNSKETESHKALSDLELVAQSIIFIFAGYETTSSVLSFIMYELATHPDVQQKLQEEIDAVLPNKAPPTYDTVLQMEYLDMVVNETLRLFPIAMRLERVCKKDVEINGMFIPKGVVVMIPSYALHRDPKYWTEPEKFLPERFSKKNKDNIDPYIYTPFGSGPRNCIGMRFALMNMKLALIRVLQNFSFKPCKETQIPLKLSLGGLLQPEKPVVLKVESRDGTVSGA
Sequence of Cytochrome P450 2C19 (Homo sapiens) (P33261 whole entry, looked up): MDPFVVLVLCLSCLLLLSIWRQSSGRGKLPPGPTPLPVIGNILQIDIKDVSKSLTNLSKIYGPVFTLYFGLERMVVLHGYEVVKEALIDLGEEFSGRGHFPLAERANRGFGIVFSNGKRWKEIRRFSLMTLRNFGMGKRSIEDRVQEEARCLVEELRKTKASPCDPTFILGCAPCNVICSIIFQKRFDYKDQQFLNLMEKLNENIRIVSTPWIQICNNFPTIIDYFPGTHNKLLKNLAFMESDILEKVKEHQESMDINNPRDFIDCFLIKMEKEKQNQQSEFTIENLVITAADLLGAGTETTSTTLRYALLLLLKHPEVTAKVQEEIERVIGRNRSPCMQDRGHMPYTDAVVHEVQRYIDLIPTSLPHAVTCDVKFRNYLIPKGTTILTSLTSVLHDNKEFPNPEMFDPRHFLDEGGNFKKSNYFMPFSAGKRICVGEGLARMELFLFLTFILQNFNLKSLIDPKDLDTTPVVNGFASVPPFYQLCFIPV

Take `CCOC(=O)[C@H](C)Oc1ccc(Oc2nc3ccc(Cl)cc3o2)cc1`: the compound was classed as inactive in test [1], in test [2], in [3], in [4], in test [5] and in test [6]. For the same compound, in [7], the outcome was inactive.

Broadly, the AC50 is the concentration at which the activity in the assay is half-maximal. Consider `COC(=O)c1ccc(I)cc1S(=O)(=O)NC(=O)Nc1nc(C)nc(OC)n1`, for which the compound was called inactive in test [1], in [8], in test [9], in test [2], in test [3] and in test [4]. Also, the compound was classed as inactive in [10], in test [11], in test [6], in test [13], in [7] and in [14]. The AC50 in test [12] was 20 µM (active).

Consider `OB(O)O`, for which the compound was classed as inactive in test [1], in [15], in test [2], in [3], in test [10] and in test [16]. Besides, the call in test [13], in test [7] and in test [14] was inactive.

`N[C@@H](Cc1cc(I)c(Oc2ccc(O)c(I)c2)c(I)c1)C(=O)O`: the results for the AC50 in test [17] and in test [15] were 43.8 µM (active) and 7.63 µM (active), respectively.

As for `CC(=O)[C@H]1CC[C@H]2[C@@H]3CCC4=CC(=O)CC[C@]4(C)[C@H]3CC[C@]12C`, the call in test [15] was inactive.

`CCOC(=O)COc1cc(-n2ncc(C(F)(F)F)c(C)c2=O)c(F)cc1Cl`: the call in [1], in test [15], in test [9], in test [13] and in [7] was inactive. For the same compound, the AC50 in test [16] was 20 µM (active).

Consider `COC(=O)c1cccc(C)c1S(=O)(=O)NC(=O)Nc1nc(OCC(F)(F)F)nc(N(C)C)n1`, for which the values for the AC50 in test [1] and in [16] were 5.98 µM (active) and 20 µM (active), respectively. Further, the compound was classed as inactive in [3], in test [4], in test [10], in [5], in test [6] and in test [7]. In test [14], the result was inactive.

`C=CCOC(Cn1ccnc1)c1ccc(Cl)cc1Cl` (stereo unspecified): the call in test [8], in test [15], in test [9], in test [4] and in [7] was inactive. Besides, the AC50 in [13] was 36.9 µM (active).

For the compound `CCCCC(CC)COC(=O)c1ccccc1C(=O)O` (stereo unspecified), the compound was called inactive in [1], in [3], in test [10], in test [5], in test [6] and in test [13]. For the same compound, the outcome in [7] and in test [14] was inactive. Further, in [11], the concentration at half-maximal activity (AC50) was 608 nM (active).

As for `CC1(C)C(C=C(Cl)Cl)C1C(=O)OCc1cccc(Oc2ccccc2)c1` (stereo unspecified), the compound was classed as inactive in test [1], in test [8], in [9], in test [3], in test [4] and in [10]. The call in test [5], in test [16], in test [6], in [13], in [7] and in test [14] was inactive. Further, in [11], the AC50 was 3310 nM (active).

With `CCOC(=O)NCCOc1ccc(Oc2ccccc2)cc1`, the compound was called inactive in test [15], in test [9], in [3], in [4], in test [10] and in [5]. For the same compound, the outcome in test [13] and in test [7] was inactive.

Turning to `CCOC(=O)c1ccc(O)cc1`, in [15], the compound was called inactive.

As to `C[C@]12C[C@H](O)[C@H]3[C@@H](CCC4=CC(=O)CC[C@@]43C)[C@@H]1CC[C@@H]2C(=O)CO`, the result in test [15] and in test [11] was inactive.

`COC(=O)c1ccccc1C(=O)O`: the compound was called inactive in test [1], in test [15], in [9], in test [18], in test [2] and in test [3]. Besides, the result in [4], in test [10], in [16] and in test [7] was inactive.
